EPAC1 antag = blocks human EPAC1 exchange factor; actives 0.14% (n = 360,000); EPAC1 GEF assay, Rap1b-BODIPY-GDP exchange fluorescence; O95398; Potency, µM (series often up to 115 µM), most hits filed as inhibitors; note: nearly all actives have a fitted effect of over 50% in size
EPAC1 ag = activates human EPAC1 exchange factor; actives 0.073% (n = 360,000); O95398; Potency, µM (series often up to 154 µM), usual class: activators; EPAC1 agonist qHTS, biochemical assay; response scale: 100% = response to 6.5 mM cAMP; note: nearly all actives have a fitted effect of over 60% in size
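Compounds were pinned as a concentration titration into mixtures of EPAC1 (100 nM), BODIPY-GDP-loaded Rap1B (250 nM) and GDP (50 uM). After 5 min at room temperature, fluorescence was followed for 30 min; activity was scaled to 6.5 mM cAMP.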
EPAC2 antagonist = blocks human EPAC2 exchange factor; EPAC2 GEF exchange of Rap1B-BODIPY-GDP, fluorescence; Potency, µM (series often up to 114 µM), usual class: inhibitors; actives 0.18% (n = 360,000); AID 720708; note: nearly all actives have a fitted effect of over 45% in size
VDR inhibitor = vitamin D3 receptor (human) inhibition. P11473. VDR-SRC2-3 peptide fluorescence polarization, 2 h. Potency, µM, most hits filed as inhibitors. actives 0.93% (n = 400,000)
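The screen uses fluorescence polarization to detect compounds that interfere with recruitment of the SRC2-3 coactivator peptide to VDR; plates are read after 2 h at room temperature.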
EPAC2 ag = activates human EPAC2 exchange factor. Q8WZA2. EPAC2 activation, biochemical qHTS; response scale: 100% = 6.5 mM cAMP response. Potency, µM (top dose mostly 154 µM), usual class: activators. actives 0.079% (n = 360,000). AID 720711; note: nearly all actives have a fitted effect of over 50% in size
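Compounds were added across a concentration range to EPAC2 (100 nM), RAP1B-BODIPY-GDP (250 nM) and GDP (50 uM). After 5 min at room temperature, fluorescence was recorded at 5-min intervals for 30 min.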
USP1 inh = blocks the human USP1/UAF1 deubiquitinase complex; recombinant USP1/UAF1, Ub-Rhodamine cleavage fluorescence; actives 0.23% (n = 390,000); O94782; Potency, µM (top dose mostly 57.1 µM), actives largely listed as inhibitors; note: nearly all actives have a fitted effect of over 60% in size
Target sequence (O94782 whole entry, looked up): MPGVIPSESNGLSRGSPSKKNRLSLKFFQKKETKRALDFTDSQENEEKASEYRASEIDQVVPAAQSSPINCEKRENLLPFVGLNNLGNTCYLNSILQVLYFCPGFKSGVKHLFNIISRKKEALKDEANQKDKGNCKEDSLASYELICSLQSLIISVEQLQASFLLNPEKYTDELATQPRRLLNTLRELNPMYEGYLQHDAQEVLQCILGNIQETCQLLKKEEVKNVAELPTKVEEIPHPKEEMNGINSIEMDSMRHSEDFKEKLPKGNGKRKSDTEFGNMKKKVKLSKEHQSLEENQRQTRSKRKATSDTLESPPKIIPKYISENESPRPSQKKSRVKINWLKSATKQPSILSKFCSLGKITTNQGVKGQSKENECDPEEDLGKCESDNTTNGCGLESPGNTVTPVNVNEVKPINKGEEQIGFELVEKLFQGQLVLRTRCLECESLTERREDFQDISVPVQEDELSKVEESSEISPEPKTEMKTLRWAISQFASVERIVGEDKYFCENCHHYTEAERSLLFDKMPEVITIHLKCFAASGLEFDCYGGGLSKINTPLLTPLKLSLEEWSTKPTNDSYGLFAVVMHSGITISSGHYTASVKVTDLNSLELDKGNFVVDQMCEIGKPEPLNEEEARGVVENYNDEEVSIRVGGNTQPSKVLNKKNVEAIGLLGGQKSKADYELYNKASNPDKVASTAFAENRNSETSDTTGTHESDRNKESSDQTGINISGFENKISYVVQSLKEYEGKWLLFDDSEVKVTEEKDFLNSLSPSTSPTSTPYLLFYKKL
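1 nM enzyme complex + cpd, 15 min RT; start with Ub-Rho 150nM final; kinetic fluorescence ex 480/em 540, 6 reads q60 s. Buffer 50mM HEPES pH 7.8, 0.5mM EDTA, 0.1 mg/ml BSA, 1mM TCEP, 0.01% Tween-20.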
Large screens that a line does not name were inactive. This is a sample that favours compounds with a hit; in the whole collection about 1.2% have one here. Calls come from the whole dose curve; as a rule, active = well fitted curve in the direction sought with a large enough effect; inconclusive = small, poorly fitted or top-dose-only effect, or another doubt; inactive = no such curve, though single readings can be large; an effect the other way counts as inactive or inconclusive.

C=CCn1c(O)c(C2=c3ccccc3=NC2=O)s/c1=N/c1nccs1	none
CC(=O)Nc1sc(N/N=C\c2ccc(O)cc2)nc1-c1cccs1	none
CCN(CC)C(=O)CSc1nc2c(sc(=S)n2-c2ccccc2)c(=O)n1-c1ccc(OC)cc1OC	VDR inhibitor 25µM
COc1ccc(OC)c(CCNC(=O)c2cc3cccc4c3n2CC(C)S4)c1 (stereo unspecified)	none (no result: EPAC1 antag, EPAC1 ag, EPAC2 antagonist, EPAC2 ag)
N#Cc1ncc(Cc2ccccc2)nc1C#N	VDR inhibitor 79µM
O=C(O)CCNc1cc(N2CCN(C(=O)c3ccco3)CC2)c2noc3c2c1C(=O)c1ccccc1-3	EPAC1 antag inconclusive, VDR inhibitor inconclusive, USP1 inh 14µM
CNc1ccc(Br)cc(C(=O)/C=C/c2ccc3c(c2)OCO3)c1=O	EPAC1 antag inconclusive, VDR inhibitor 79µM, USP1 inh inconclusive
Cc1ccc(-c2ccc(/C=C3/NC(=O)NC3=O)o2)cc1[N+](=O)[O-]	none
CC(=O)Nc1ccc(C(=O)CSc2nc3ccccc3n2CC(=O)N2CCCC2)cc1	VDR inhibitor 79µM
O=c1cc2oc3cc(O)c(O)cc3c(-c3ccccc3[N+](=O)[O-])c-2cc1O	EPAC1 antag 79µM, EPAC2 antagonist inconclusive, USP1 inh inconclusive
COc1cc(C(C2C(=O)CC(C)(C)CC2=O)C2C(=O)CC(C)(C)CC2=O)ccc1O	VDR inhibitor inconclusive
CCOC(=O)CNC(=O)CSc1nc(-c2cccc(C)c2)ns1	VDR inhibitor 79µM
Cc1ccc2c(c1)C(=O)C(=O)N2CC1COc2ccccc2O1 (stereo unspecified)	VDR inhibitor 71µM
COc1ccc(NC(=S)NC(NC(=O)CCl)C(Cl)(Cl)Cl)c([N+](=O)[O-])c1 (stereo unspecified)	VDR inhibitor 89µM, USP1 inh inconclusive
CC(=O)Nc1cccc(C(=O)/C=C/c2ccc[nH]2)c1	none
COc1ccc(/C=C2/C(=O)N(CC3CCCO3)C(=S)N2C)c(OC)c1 (stereo unspecified)	EPAC1 antag 50µM
CCOc1ccccc1C=Nc1ccccc1C(=O)Nc1ccccc1	VDR inhibitor 25µM
CCN(CC)C(=O)CSc1nc2c(sc(=S)n2-c2ccccc2)c(=O)n1-c1ccccc1OC	none
Cc1cccc(N2CCN(C(=O)Cn3ncc4c5ccccc5n(C)c4c3=O)CC2)c1C	none (no result: EPAC1 antag, EPAC1 ag, EPAC2 antagonist, EPAC2 ag)
O=C(Nc1cccc(NC(=O)c2ccc3c(c2)OCO3)c1)c1ccccc1	EPAC2 antagonist inconclusive
COc1ccc(-c2csc(NC(=O)c3ccccc3NS(=O)(=O)c3ccc(F)c(F)c3)n2)cc1	EPAC1 antag 50µM, EPAC2 antagonist 16µM
O=C1/C(=C/c2ccccc2[N+](=O)[O-])COc2ccccc21	VDR inhibitor 22µM
CCN(CC)CCn1c2c(c(SCC(=O)Nc3cccc(C(F)(F)F)c3)nc1=O)CCC2	USP1 inh inconclusive (no result: EPAC1 antag, EPAC1 ag, EPAC2 antagonist, EPAC2 ag)
COc1cc2c3nnc(-c4ccccc4)c-3cn(Cc3ccc(F)cc3)c2cc1OC	EPAC2 antagonist 71µM
c1cc(SSc2ccncc2)ccn1	VDR inhibitor 32µM
CCOC(=O)c1cc([N+](=O)[O-])cc([N+](=O)[O-])c1Sc1ncnc2nc[nH]c12	VDR inhibitor 50µM
CC(C(Sc1ccccc1N)c1ccccc1)[N+](=O)[O-] (stereo unspecified)	VDR inhibitor 18µM
CC(=O)C1=C(c2cccc([N+](=O)[O-])c2)N(C(C)=O)n2c(C)nnc2S1	VDR inhibitor inconclusive, USP1 inh 14µM
CC1CC(O)CC(C)(C)C1 (stereo unspecified)	none (no result: EPAC1 antag, EPAC1 ag, EPAC2 antagonist, EPAC2 ag, USP1 inh)
Cc1ccc(S(=O)(=O)N2CCN(c3nc(-c4ccc(CN5CCOCC5)s4)nc4ccccc34)CC2)cc1	none (no result: EPAC1 antag, EPAC1 ag, EPAC2 antagonist, EPAC2 ag, USP1 inh)
CC(C)CN(C[C@@H](OP(=O)(O)O)[C@H](Cc1ccccc1)NC(=O)O[C@@H]1CCOC1)S(=O)(=O)c1ccc(N)cc1	none (no result: EPAC1 antag, EPAC1 ag, EPAC2 antagonist, EPAC2 ag, USP1 inh)
O=C(/C=C/c1ccccc1)c1ccccn1	VDR inhibitor 40µM
C=C1C(=O)OC2C=C(C)CCC=C(C)CCC12 (stereo unspecified)	VDR inhibitor 40µM (no result: EPAC1 antag, EPAC1 ag, EPAC2 antagonist, EPAC2 ag, USP1 inh)
CCOC(=O)c1ccc(/C=C2/C=C(c3ccccc3)N(c3ccc(Cl)c(C(=O)O)c3)C2=O)cc1	EPAC1 antag inconclusive, EPAC2 antagonist inconclusive, VDR inhibitor inconclusive, USP1 inh 25µM
N=C(N)c1ccc(N=Nc2c(O)ccc3c2[nH]c2ccccc23)cc1	EPAC1 antag 40µM, EPAC1 ag inconclusive, EPAC2 antagonist 50µM, EPAC2 ag inconclusive, USP1 inh inconclusive
COc1ccc(N2CCN(S(=O)(=O)c3ccc4c(c3)CC(C)N4C(C)=O)CC2)cc1 (stereo unspecified)	none (no result: EPAC1 antag, EPAC1 ag, EPAC2 antagonist, EPAC2 ag)
Oc1ccc(N=Nc2ccccc2)o1	VDR inhibitor 89µM
O=C(c1csnn1)N1CCC2(CC1)CN(c1ccccn1)C2	none (no result: EPAC1 antag, EPAC1 ag, EPAC2 antagonist, EPAC2 ag, USP1 inh)
O=C1NC(=O)C(=Cc2ccco2)S1	none
COc1cccc(NC(=O)CSC(N)=O)c1	VDR inhibitor 22µM
COc1cc2c3nnc(-c4ccc(F)cc4)c-3cn(Cc3ccc(C)cc3)c2cc1OC	USP1 inh 32µM
c1ccc(Sc2ccncc2)cc1	none (no result: VDR inhibitor)
Cc1c(CBr)[n+](=O)c2c(n1[O-])C(Br)CCC2Br (stereo unspecified)	VDR inhibitor 35µM
O=C1C=C(N(CCO)Cc2ccccc2)c2ccccc2C1=O	EPAC1 antag 45µM, EPAC2 antagonist inconclusive, VDR inhibitor inconclusive, USP1 inh 3.5µM
CCCCCCCCCCCCCCCCOCC(CO)OC(C)=O (stereo unspecified)	none (no result: EPAC1 antag, EPAC1 ag, EPAC2 antagonist, EPAC2 ag, USP1 inh)
O=C(Nc1ccccc1Cc1ccccc1)c1ccccc1NS(=O)(=O)c1ccc(Cl)s1	EPAC2 antagonist 32µM
O=C(c1ccc(F)cc1)n1nc(-c2cccnc2)nc1NCc1ccc(F)cc1	none (no result: EPAC1 antag, EPAC1 ag, EPAC2 antagonist, EPAC2 ag)
CCn1c2ccccc2c2cc(NC(=O)c3ccc(Br)o3)ccc21	VDR inhibitor 50µM
CN(C)c1ccc(/C=C2\CCC/C(=C\c3ccccc3)C2=O)cc1	EPAC2 ag inconclusive, USP1 inh 32µM
Cc1ccc2c(c1)C(=O)C(=O)N2Cc1ccccc1	VDR inhibitor 79µM
C/C(=C\C(=O)c1ccccc1)Nc1ccc(O)cc1	EPAC1 antag 71µM
COc1ccc(NC(=O)C2CCCN(C(=O)c3cnn(-c4ccccc4)c3-n3cccc3)C2)cc1 (stereo unspecified)	none (no result: EPAC1 antag, EPAC1 ag, EPAC2 antagonist, EPAC2 ag)
COc1ccc2c(c1)C(=O)C(=O)N2CC1COc2ccccc2O1 (stereo unspecified)	VDR inhibitor inconclusive
O=C(NCCc1ccccc1)c1cccc(Br)n1	none (no result: EPAC1 antag, EPAC1 ag, EPAC2 antagonist, EPAC2 ag, USP1 inh)
C[C@H]1CN([C@@H](C)CO)C(=O)c2cc(NS(=O)(=O)c3ccc(Cl)cc3)ccc2O[C@@H]1CN(C)CC1CCCCC1	VDR inhibitor 89µM
Cc1cccc(N2CCN(C(=O)Cc3cn(C)c4ccccc34)CC2)c1C	VDR inhibitor 20µM
CSc1nc(C)cc(C)c1C#N	none
O=C(N/N=C/c1ccccc1OC(=O)c1ccc2c(c1)OCO2)c1cccc(F)c1	none
Cc1ccc(/C(O)=C2\C(=O)C(=O)N(C)C2c2ccc(Br)cc2)cc1 (stereo unspecified)	none

Compound activity (PubChem)
